Consider ten compounds from PMC5540273 (PLoS ONE, 2017).

SMILES strings stand for the structures. Where “and” joins values, the source holds several entries; their conditions need not be identical. Equal entries are not always repeated. Where two headings read alike, the source gives them in different places.

For one assay, the system named is MAP3K3. As to conditions: concentration: 1 μM, replicates: in singlicate, n = 1.
For a further assay, the system named is MAP3K4. Conditions: concentration: 1 μM, replicates: in singlicate, n = 1.
For a further assay, the system named is MAP4K2. Conditions: concentration: 1 μM, replicates: in singlicate, n = 1.
For the next assay, the system named is MAP4K3. Conditions: concentration: 1 μM, replicates: in singlicate, n = 1.
A further assay has as its system MAP4K4. Conditions: concentration: 1 μM, replicates: in singlicate; n = 1.
Another assay deals with MAP4K5. Conditions: concentration: 1 μM, replicates: in singlicate; n = 1.
Another assay concerns MAPKAPK2. As to conditions: concentration: 1 μM, replicates: in singlicate, n = 1.
The test system of another assay is MAPKAPK5. As to conditions: concentration: 1 μM, replicates: in singlicate, n = 1.
The subject of the next assay is MARK1. Conditions: concentration: 1 μM, replicates: in singlicate; n = 1.
A further assay concerns MARK2. Conditions: concentration: 1 μM, replicates: in singlicate, n = 1.
The test system of another assay is MARK3. Conditions: concentration: 1 μM, replicates: in singlicate; n = 1.
Another assay has as its system MARK4. As to conditions: concentration: 1 μM, replicates: in singlicate, n = 1.
A further assay deals with MAST1. Conditions: concentration: 1 μM, replicates: in singlicate, n = 1.
The next assay relates to T1, MEK1.
T1 construct: gene MAP2K1
As to conditions: concentration: 1 μM, replicates: in singlicate, n = 1.

Another assay deals with T2, MEK2.
T2 construct: gene MAP2K2
As to conditions: concentration: 1 μM, replicates: in singlicate, n = 1.

In another assay the test system is T3, MEK3.
T3 construct: gene MAP2K3
As to conditions: concentration: 1 μM, replicates: in singlicate, n = 1.

The subject of another assay is T4, MEK4.
T4 construct: gene MAP2K4
Conditions: concentration: 1 μM, replicates: in singlicate, n = 1.

Another assay has as its system T5, MEK5.
T5 construct: gene MAP2K5
Conditions: concentration: 1 μM, replicates: in singlicate, n = 1.

The subject of another assay is T6, MEK6.
T6 construct: gene MAP2K6
Conditions: concentration: 1 μM, replicates: in singlicate; n = 1.

In another assay the test system is MELK. Conditions: concentration: 1 μM, replicates: in singlicate, n = 1.
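Note: KINOMEscan kinase panel screen.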

As to `Cl.Fc1ccccc1COc1ccc(Nc2ncnc3ccc(-c4nnc(C(F)(F)F)o4)cc23)cc1Cl` [GW424170], the “%Inh” value in the assay on MAP3K3 was found to be 0%; in the assay with MAP3K4 it was 15%; with MAP4K2, 0%; in the assay on MAP4K3, 0%; with MAP4K4, 0%; in the assay with MAP4K5 it was 0%. The “%Inh” value in the assay with MAPKAPK2, with MAPKAPK5, in the assay on MARK1, in the assay with MARK2, in the assay on MARK3 and in the assay on MARK4 was 0% in each case. The “%Inh” value is recorded as 0% in the assay on MAST1; 0% in the assay on MEK1; 0% in the assay with MEK2; 0% with MEK3; 28% in the assay with MEK4; 10% in the assay with MEK5. Also, the “%Inh” value with MEK6 and with MELK was 0% in each case.

Regarding `Cc1cc(N2CCC(NS(=O)(=O)c3ccc(F)cc3)CC2)nc(Nc2cccc(C#N)c2)n1.O=C(O)C(F)(F)F` [GSK1653537], the “%Inh” value was found to be 0% in the assay on MAP3K3; 40% in the assay with MAP3K4; 0% with MAP4K2; 0% in the assay with MAP4K3; 5% with MAP4K4; 3% with MAP4K5. Besides, the “%Inh” value in the assay on MAPKAPK2 was 23%; in the assay with MAPKAPK5 it was 0%; with MARK1 it was 0%; in the assay with MARK2, 0%; in the assay with MARK3, 0%; in the assay on MARK4, 9%. The “%Inh” value turned out to be 0% in the assay on MAST1; 0% in the assay on MEK1; 0% in the assay with MEK2; 0% in the assay with MEK3; 78% with MEK4; 19% in the assay on MEK5. The “%Inh” value with MEK6 is 62%; with MELK, 5%.

For the compound `Fc1ccc(Nc2nccc(-c3c(-c4ccc(Cl)cc4)nn4ncccc34)n2)cc1F` [GW829058], the “%Inh” value in the assay with MAP3K3 is on record as 40%; in the assay with MAP3K4, 17%; in the assay with MAP4K2 it was 34%; with MAP4K3, 0%; in the assay with MAP4K4 it was 1%; with MAP4K5, 6%. Moreover, the “%Inh” value was found to be 3% in the assay with MAPKAPK2; 0% in the assay with MAPKAPK5; 16% in the assay with MARK1; 15% in the assay with MARK2; 34% in the assay on MARK3; 25% in the assay with MARK4. Further, the “%Inh” value was 26% with MAST1; 29% with MEK1; 42% in the assay on MEK2; 27% in the assay on MEK3; 30% in the assay with MEK4; 14% in the assay with MEK5. For the same compound, the “%Inh” value with MEK6 was 13%; with MELK, 0%.

As for `COc1ccc(NC(=O)Nc2ccc(C)c(-c3ccc(C(=O)Nc4ccncc4)cc3)c2)cc1` [GSK1398475], the “%Inh” value with MAP3K3, in the assay on MAP3K4, in the assay on MAP4K2, in the assay with MAP4K3, with MAP4K4 and in the assay on MAP4K5 was 0% throughout. Moreover, the “%Inh” value was 6% in the assay on MAPKAPK2; 0% in the assay on MAPKAPK5; 0% with MARK1; 0% in the assay with MARK2; 0% in the assay with MARK3; 0% in the assay with MARK4. Also, the “%Inh” value with MAST1 is on record as 0%; in the assay on MEK1 it was 0%; with MEK2 it was 0%; with MEK3, 0%; in the assay with MEK4, 18%; in the assay on MEK5, 0%. Also, the “%Inh” value was 0% in the assay on MEK6 and 6% in the assay with MELK.

Regarding `COc1ccc(-c2nc3n(c2-c2ccncc2)CCC3)cc1` [SKF-104493], the “%Inh” value in the assay with MAP3K3 (1 µM) is 6% and 0%; in the assay on MAP3K4 (1 µM), 28% and 3%; in the assay on MAP4K2 (1 µM) it was 7% and 0%; with MAP4K3 (1 µM), 0% and 8%; with MAP4K4 it was 0%; in the assay with MAP4K5, 0%. Besides, the “%Inh” value with MAPKAPK2 (1 µM) is 12% and 9%; in the assay with MAPKAPK5 (1 µM), 13% and 10%; in the assay with MARK1, 0%; in the assay with MARK2 (1 µM) it was 0% and 11%; in the assay on MARK3 it was 0%; in the assay on MARK4 (1 µM), 17% and 0%. For the same compound, the “%Inh” value in the assay on MAST1 (1 µM) is 49% and 11%; with MEK1 (1 µM), 0% and 12%; in the assay with MEK2 (1 µM), 29% and 5%; in the assay on MEK3 (1 µM), 1% and 0%; with MEK4 (1 µM), 67% and 12%; with MEK5 (1 µM), 24% and 0%. Further, the “%Inh” value is 0% with MEK6; 0% and 15% in the assay on MELK (1 µM).

With `CNc1nccc(-c2c(-c3ccc(F)cc3)ncn2CCCN2CCOCC2)n1` [SB-222516], the “%Inh” value amounted to 0% in the assay with MAP3K3; 17% in the assay with MAP3K4; 0% in the assay with MAP4K2; 0% in the assay on MAP4K3; 0% in the assay on MAP4K4; 8% in the assay with MAP4K5. The “%Inh” value in the assay on MAPKAPK2 was 0%; in the assay with MAPKAPK5, 0%; in the assay with MARK1 it was 0%; in the assay with MARK2, 9%; with MARK3, 0%; with MARK4, 35%. Also, the “%Inh” value in the assay with MAST1 was 20%; in the assay on MEK1, 0%; in the assay on MEK2, 12%; in the assay on MEK3 it was 15%; in the assay on MEK4 it was 23%; in the assay on MEK5, 46%. For the same compound, the “%Inh” value was found to be 0% in the assay with MEK6 and 24% in the assay with MELK.

Turning to `Cn1ccc2ncnc(Oc3ccc(NC(=O)Nc4cccnc4)c(Cl)c3)c21`, the “%Inh” value with MAP3K3 worked out at 0%; with MAP3K4, 2%; with MAP4K2, 0%; in the assay with MAP4K3, 0%; in the assay with MAP4K4, 0%; in the assay on MAP4K5 it was 0%. The “%Inh” value was determined as 0% in the assay with MAPKAPK2; 0% in the assay with MAPKAPK5; 0% in the assay with MARK1; 0% in the assay with MARK2; 0% with MARK3; 4% with MARK4. In addition, the “%Inh” value in the assay on MAST1 is 0%; with MEK1 it was 0%; in the assay on MEK2 it was 0%; in the assay on MEK3, 0%; in the assay on MEK4, 0%; in the assay with MEK5 it was 5%. Further, the figures for the “%Inh” value in the assay with MEK6 and in the assay with MELK were 0% and 10%, respectively.

Consider `Nc1n[nH]c2nnc(-c3ccccc3)cc12` [SB-517389], for which the “%Inh” value in the assay on MAP3K3 was 0%; in the assay with MAP3K4, 32%; in the assay with MAP4K2, 0%; in the assay with MAP4K3 it was 0%; in the assay on MAP4K4, 3%; in the assay with MAP4K5 it was 0%. Also, the “%Inh” value is given as 5% in the assay with MAPKAPK2; 0% in the assay with MAPKAPK5; 0% in the assay with MARK1; 0% in the assay on MARK2; 0% with MARK3; 0% in the assay with MARK4. The “%Inh” value with MAST1 turned out to be 0%; in the assay on MEK1, 0%; in the assay with MEK2, 0%; in the assay on MEK3, 0%; in the assay on MEK4 it was 24%; with MEK5, 38%. For the same compound, the “%Inh” value in the assay with MEK6 and in the assay on MELK was 0% throughout.

With `COc1cc2c(Nc3cccc(NC(=O)c4ccccc4)c3)ncnc2cc1OCCCN1CCOCC1` [GSK223810], the “%Inh” value in the assay with MAP3K3 is reported as 0%; in the assay with MAP3K4 it was 18%; in the assay with MAP4K2 it was 0%; with MAP4K3, 9%; in the assay on MAP4K4 it was 0%; in the assay with MAP4K5 it was 43%. Moreover, the “%Inh” value turned out to be 5% with MAPKAPK2; 0% in the assay with MAPKAPK5; 11% with MARK1; 0% in the assay on MARK2; 0% in the assay on MARK3; 22% with MARK4. Also, the “%Inh” value with MAST1 is on record as 0%; with MEK1, 0%; with MEK2 it was 3%; with MEK3, 7%; in the assay on MEK4, 4%; with MEK5, 80%. In addition, the “%Inh” value with MEK6 is reported as 0%; in the assay on MELK, 15%.

Take `COc1ccc(Nc2nccc(N3CCC(NC(=O)Nc4ccc5c(c4)OCO5)C3)n2)cc1` (centres unmarked) [GSK1379745]: the “%Inh” value in the assay on MAP3K3 is 0%; with MAP3K4, 15%; with MAP4K2, 0%; in the assay with MAP4K3, 5%; in the assay with MAP4K4, 5%; in the assay with MAP4K5, 4%. Besides, the “%Inh” value in the assay on MAPKAPK2 came to 17%; in the assay on MAPKAPK5, 0%; with MARK1, 0%; with MARK2 it was 0%; with MARK3, 13%; in the assay with MARK4, 9%. Also, the “%Inh” value worked out at 0% in the assay on MAST1; 0% in the assay on MEK1; 0% in the assay with MEK2; 0% in the assay with MEK3; 25% in the assay on MEK4; 32% in the assay with MEK5. In addition, the “%Inh” value in the assay on MEK6 and with MELK was 0% throughout.
